The supplement of paper PMC11732987, “Enantioselective OTUD7B fragment discovery through chemoproteomics screening and high-throughput optimisation” (Communications Chemistry, 2025)

Assays:
Assay in all cases: log2 ratio of Biotin-Ahx-Ub-VS probe labelling (fragment/DMSO); higher = less target engagement (more negative = stronger competition), active = hit call of the paper (q ≤ 0.05, log2 ratio ≤ -1)
Conditions in all cases: compound concentration: 200 uM; treatment time: 3 h
[1] = target: USP34 (UniProt Q70CQ2)
USP34, sequence (Q70CQ2 whole entry, the tested form may be a part): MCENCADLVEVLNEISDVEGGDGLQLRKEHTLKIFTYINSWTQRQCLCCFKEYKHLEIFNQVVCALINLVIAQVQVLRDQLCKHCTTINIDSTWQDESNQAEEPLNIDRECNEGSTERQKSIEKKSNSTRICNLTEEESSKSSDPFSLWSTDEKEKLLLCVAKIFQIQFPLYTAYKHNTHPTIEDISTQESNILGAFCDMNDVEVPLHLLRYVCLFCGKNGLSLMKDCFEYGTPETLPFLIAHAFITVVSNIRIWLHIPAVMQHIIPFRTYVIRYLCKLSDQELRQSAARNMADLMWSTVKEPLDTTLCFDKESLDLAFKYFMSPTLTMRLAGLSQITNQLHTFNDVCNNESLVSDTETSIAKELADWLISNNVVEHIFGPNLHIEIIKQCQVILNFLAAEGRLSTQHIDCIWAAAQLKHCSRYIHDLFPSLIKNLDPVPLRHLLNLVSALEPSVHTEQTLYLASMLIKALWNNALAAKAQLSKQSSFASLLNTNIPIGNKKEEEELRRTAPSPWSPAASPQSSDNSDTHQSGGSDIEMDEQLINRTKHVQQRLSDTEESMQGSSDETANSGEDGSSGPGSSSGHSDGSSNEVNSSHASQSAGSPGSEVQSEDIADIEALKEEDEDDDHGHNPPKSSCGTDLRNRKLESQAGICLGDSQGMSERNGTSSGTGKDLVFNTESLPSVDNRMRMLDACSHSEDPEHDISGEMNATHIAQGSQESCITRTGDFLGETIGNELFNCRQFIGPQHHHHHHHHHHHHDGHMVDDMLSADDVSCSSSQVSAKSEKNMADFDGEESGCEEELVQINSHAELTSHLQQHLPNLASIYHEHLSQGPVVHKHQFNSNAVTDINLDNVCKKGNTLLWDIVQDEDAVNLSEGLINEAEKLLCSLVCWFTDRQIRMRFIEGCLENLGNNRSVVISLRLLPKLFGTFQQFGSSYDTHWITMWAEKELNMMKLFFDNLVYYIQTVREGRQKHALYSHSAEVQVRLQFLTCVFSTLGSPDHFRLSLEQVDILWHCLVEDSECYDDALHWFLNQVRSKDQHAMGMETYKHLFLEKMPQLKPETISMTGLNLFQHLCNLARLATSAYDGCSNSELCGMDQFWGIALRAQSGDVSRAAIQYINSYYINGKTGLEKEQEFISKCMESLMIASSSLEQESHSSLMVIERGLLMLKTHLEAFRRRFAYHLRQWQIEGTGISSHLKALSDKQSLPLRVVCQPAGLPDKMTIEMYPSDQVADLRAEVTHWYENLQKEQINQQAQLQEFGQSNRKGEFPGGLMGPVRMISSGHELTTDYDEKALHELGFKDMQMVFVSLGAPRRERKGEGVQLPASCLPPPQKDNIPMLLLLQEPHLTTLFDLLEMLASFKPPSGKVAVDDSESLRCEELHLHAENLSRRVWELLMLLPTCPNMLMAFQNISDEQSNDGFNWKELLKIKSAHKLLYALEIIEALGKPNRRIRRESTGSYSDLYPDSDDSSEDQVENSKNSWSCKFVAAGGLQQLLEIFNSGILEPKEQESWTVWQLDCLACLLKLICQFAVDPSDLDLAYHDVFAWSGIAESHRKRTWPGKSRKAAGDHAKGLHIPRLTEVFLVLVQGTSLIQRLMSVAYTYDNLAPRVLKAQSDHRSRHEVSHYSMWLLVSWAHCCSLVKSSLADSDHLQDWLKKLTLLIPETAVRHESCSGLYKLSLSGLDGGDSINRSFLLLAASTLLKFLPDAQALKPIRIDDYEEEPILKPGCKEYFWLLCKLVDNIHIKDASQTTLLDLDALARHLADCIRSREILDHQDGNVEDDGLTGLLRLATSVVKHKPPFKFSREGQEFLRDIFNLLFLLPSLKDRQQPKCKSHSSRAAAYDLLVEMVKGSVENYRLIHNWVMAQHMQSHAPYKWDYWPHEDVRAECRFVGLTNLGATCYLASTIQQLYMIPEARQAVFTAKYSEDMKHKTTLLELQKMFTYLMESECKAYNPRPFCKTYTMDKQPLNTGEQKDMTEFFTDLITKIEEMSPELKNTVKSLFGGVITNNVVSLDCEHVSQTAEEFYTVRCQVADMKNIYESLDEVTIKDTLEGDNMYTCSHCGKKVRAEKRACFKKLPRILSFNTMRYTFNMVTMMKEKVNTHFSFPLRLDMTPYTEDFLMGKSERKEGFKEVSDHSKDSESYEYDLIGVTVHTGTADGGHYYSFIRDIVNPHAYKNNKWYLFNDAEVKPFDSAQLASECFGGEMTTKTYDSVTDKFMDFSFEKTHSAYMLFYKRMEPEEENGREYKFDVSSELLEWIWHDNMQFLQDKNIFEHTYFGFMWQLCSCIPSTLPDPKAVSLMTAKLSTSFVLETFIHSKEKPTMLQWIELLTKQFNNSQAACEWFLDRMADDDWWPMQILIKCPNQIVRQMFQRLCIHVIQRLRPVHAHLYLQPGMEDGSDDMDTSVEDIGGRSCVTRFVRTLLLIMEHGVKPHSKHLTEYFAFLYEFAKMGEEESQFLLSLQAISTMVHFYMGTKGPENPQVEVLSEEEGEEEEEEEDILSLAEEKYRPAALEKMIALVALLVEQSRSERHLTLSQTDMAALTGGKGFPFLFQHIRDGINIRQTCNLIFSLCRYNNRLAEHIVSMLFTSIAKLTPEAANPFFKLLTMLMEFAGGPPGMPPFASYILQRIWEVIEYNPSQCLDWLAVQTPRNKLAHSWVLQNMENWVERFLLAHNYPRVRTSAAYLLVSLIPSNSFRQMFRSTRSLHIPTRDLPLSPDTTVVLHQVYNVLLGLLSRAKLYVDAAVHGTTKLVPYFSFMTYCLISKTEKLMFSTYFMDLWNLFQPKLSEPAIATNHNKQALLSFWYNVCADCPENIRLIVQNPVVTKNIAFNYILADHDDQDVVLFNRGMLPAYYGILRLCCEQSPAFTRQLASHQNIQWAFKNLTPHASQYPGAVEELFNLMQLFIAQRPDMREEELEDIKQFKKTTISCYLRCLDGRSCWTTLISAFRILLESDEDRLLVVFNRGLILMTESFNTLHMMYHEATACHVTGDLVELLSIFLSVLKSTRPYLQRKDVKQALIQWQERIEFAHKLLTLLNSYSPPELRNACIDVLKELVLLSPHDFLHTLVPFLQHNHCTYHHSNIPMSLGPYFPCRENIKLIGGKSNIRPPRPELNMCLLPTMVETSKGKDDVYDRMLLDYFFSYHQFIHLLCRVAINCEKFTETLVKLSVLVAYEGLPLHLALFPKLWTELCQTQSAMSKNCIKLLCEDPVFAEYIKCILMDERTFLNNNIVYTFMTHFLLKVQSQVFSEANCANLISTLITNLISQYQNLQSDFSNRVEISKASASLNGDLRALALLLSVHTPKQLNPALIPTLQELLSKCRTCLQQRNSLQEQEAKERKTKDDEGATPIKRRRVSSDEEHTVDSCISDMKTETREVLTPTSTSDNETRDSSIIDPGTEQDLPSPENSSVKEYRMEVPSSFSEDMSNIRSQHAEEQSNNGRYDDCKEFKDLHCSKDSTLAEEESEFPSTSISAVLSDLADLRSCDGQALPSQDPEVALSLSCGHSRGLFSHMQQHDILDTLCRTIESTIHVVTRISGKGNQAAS
Outline: (§1)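 Labelling with Biotin-Ahx-Ub-VS (0.5 µM final, 1 h) followed a 3 h triplicate treatment of HEK293T lysate (495 µg per sample, Tris/CHAPS/IGEPAL buffer with protease inhibitors) with fragment at 200 µM or vehicle. Labelled DUBs were NeutrAvidin-enriched, digested with LysC and trypsin, and run by diaPASEF LC-MS/MS. The values, average log2 fragment/vehicle ratios by unpaired t-test, come from global-median-normalised Spectronaut label-free quantities. Proteins with ≥2 unique peptides were used.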

[2] = target: T1, USP36 (UniProt Q9P275)
T1 sequence (whole entry): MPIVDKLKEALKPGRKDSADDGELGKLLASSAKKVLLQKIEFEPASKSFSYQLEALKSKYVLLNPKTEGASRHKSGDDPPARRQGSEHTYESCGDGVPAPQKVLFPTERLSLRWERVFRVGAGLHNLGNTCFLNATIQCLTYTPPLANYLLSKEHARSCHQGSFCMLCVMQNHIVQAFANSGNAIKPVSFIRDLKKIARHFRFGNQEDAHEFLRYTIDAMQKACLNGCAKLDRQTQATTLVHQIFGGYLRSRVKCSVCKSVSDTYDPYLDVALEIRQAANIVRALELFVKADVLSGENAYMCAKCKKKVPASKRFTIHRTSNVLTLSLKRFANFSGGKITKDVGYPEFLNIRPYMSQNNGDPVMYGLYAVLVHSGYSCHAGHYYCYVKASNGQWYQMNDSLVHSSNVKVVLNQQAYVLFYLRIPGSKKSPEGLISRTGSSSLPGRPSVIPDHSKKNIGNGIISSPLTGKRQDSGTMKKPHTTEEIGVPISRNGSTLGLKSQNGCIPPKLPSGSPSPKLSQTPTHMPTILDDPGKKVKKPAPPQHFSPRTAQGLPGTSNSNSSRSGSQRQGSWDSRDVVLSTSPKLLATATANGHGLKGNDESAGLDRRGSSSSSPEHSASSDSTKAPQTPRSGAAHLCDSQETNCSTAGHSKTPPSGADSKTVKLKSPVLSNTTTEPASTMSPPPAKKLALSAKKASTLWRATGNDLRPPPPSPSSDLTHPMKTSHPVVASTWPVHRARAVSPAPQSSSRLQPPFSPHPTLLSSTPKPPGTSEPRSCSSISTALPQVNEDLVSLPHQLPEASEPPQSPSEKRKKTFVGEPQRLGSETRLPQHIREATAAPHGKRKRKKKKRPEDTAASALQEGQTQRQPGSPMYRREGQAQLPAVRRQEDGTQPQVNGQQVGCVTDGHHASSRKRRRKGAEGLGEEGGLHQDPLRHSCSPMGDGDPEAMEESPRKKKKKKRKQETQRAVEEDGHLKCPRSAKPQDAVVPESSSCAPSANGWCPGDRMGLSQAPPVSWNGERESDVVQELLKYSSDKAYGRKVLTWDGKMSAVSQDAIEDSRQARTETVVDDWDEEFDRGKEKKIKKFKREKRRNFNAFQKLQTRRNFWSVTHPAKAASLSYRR
Outline: as §1

[3] = target: T2, USP38 (UniProt Q8NB14)
T2 sequence (whole entry): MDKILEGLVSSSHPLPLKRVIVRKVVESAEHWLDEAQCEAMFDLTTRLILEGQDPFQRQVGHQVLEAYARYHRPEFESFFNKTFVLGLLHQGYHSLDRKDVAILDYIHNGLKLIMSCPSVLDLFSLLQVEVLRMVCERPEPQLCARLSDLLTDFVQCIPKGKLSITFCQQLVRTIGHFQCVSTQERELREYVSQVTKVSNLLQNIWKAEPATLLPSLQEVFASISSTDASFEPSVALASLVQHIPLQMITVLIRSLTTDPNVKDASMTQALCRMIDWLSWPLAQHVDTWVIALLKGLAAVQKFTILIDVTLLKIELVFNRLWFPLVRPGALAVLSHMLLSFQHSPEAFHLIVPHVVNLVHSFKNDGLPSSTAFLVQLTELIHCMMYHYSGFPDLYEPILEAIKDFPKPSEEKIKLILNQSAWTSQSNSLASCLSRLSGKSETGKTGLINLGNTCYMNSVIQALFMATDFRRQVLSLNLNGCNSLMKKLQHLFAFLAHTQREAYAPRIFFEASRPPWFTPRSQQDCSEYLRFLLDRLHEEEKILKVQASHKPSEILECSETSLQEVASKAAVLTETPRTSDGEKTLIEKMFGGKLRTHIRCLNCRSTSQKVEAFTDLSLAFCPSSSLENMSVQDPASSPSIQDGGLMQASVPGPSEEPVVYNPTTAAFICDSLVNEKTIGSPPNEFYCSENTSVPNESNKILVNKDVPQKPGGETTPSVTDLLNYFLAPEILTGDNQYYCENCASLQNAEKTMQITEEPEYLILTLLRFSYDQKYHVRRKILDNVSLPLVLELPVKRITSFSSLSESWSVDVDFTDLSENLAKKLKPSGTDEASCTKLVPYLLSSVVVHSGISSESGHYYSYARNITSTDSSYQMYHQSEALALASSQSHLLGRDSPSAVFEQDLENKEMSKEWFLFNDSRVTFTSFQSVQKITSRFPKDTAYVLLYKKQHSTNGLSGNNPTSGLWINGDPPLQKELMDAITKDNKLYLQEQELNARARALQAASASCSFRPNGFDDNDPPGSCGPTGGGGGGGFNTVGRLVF
Outline: as §1

[4] = target: T3, USP39 (UniProt Q53GS9)
T3 sequence (whole entry): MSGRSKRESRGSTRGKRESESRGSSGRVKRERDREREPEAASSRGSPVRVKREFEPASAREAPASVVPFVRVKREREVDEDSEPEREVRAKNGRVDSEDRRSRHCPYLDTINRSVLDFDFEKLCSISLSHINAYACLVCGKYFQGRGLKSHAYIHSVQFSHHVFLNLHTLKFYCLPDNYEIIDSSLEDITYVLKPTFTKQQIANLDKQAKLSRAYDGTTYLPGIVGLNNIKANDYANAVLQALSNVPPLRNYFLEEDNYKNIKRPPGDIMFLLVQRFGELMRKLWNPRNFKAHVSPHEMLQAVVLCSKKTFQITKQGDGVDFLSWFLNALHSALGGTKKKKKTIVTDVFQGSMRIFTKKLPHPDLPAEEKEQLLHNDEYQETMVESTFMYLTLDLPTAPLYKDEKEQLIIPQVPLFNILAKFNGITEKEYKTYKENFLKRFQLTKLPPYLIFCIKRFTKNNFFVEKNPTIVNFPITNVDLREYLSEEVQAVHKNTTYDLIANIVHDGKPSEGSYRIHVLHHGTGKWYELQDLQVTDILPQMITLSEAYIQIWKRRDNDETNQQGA
Outline: as §1

[5] = target: T4, USP4 (UniProt Q13107)
T4 sequence (whole entry): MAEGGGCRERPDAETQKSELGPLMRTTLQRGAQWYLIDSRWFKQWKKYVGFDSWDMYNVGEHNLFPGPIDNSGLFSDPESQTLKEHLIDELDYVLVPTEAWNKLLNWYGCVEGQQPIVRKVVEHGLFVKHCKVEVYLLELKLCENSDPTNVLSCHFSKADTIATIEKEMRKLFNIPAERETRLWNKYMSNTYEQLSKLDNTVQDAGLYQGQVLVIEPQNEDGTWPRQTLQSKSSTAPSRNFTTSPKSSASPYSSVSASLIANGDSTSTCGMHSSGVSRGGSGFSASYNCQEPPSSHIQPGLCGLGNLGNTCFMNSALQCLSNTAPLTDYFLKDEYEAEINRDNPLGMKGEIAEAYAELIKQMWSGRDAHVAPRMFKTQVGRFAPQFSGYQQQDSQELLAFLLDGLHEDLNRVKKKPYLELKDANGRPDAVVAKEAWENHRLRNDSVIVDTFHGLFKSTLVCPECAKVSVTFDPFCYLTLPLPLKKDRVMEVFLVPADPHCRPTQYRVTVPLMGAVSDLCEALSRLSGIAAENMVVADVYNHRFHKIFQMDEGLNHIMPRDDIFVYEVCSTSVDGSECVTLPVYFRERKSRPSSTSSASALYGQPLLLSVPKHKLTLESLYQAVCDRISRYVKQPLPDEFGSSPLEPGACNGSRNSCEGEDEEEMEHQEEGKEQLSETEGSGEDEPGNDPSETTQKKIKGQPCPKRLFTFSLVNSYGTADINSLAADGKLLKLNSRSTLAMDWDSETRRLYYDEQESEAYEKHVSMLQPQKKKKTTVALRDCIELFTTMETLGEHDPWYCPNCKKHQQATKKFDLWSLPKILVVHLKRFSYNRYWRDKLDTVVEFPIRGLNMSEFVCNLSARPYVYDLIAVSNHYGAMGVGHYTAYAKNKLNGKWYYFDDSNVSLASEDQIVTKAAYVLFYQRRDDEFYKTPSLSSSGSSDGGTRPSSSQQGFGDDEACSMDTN
Outline: as §1

Measured: log2 ratio of Biotin-Ahx-Ub-VS probe labelling

C[C@@H](NC(=O)CCl)c1cccc(C#N)c1
inactive: [1] -0.444 | [2] 0.00395 | [3] -0.0294 | [4] 0.198 | [5] 0.0193
